These results are taken from PubChem BioAssay (NCATS).

Values without a mark were called inactive. Results filed as inconclusive are left out. Calls of active or inactive are those of the source. Unless noted, the call rests on the fitted dose curve; in most records, active means well fitted curve in either direction with a large enough effect (not every such curve was filed as active); inconclusive means small, poorly fitted or top-dose-only effect, or another doubt; inactive means flat fitted curve, though single readings scatter.

In assay [1] the target is Lysosomal acid glucosylceramidase (Homo sapiens) (UniProt P04062). Briefly: Glucocerebrosidase-p2 (AID 348; in the data active means potency below about 10 µM; further: potency means the concentration at half of the fitted maximal effect). The note with it: purified GBA, blue fluorogenic substrate, 40 min. Put shortly:
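Compounds titrated from 0.6 nM upwards against 0.2 nM enzyme in pH 5.9 citric acid/KH2PO4, taurocholate, tween-20; blue fluorogenic substrate 80 uM, 40 min room temperature, stopped and read Ex 365/Em 440 for AC50.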

The nature of assay [2]: AP1 Signaling Pathway (AID 357). Further: on the % scale 0 is the no-effect control and ±100 the full control effect. The note with it: ME-180 AP-1-bla reporter, EGF-induced, beta-lactamase ratio, 5 h; at 7.69 µM (top of the series) unless noted. Put shortly: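 AP-1-bla ME-180 cells, Opti-MEM + 0.5% dialyzed FBS, plated overnight 37 °C. Cpd titration + EC50 EGF, 5 h 37 °C. CCF4 2.5 h RT; ex 405, em 460/530 ratio → %activity, AC50.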
The target of assay [3] is Cytochrome P450 1A2 (Homo sapiens) (UniProt P05177). Briefly: p450-cyp1a2 (AID 410; calls by dose curve; further: potency means the concentration at half of the fitted maximal effect). The note with it: recombinant CYP1A2, luciferin-ME demethylation, luminescence; series mostly up to 11.4 µM. The essentials: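 Human CYP1A2 (20nM) demethylated Luciferin-ME at its Km (100uM) in 100mM KPO4. After 10 min compound preincubation, NADPH regeneration ran the reaction 60 min at room temperature. Luciferin was read by luminescence, normalized to 57 uM furafylline.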
Cytochrome P450 1A2 (Homo sapiens), sequence (P05177 whole entry, looked up): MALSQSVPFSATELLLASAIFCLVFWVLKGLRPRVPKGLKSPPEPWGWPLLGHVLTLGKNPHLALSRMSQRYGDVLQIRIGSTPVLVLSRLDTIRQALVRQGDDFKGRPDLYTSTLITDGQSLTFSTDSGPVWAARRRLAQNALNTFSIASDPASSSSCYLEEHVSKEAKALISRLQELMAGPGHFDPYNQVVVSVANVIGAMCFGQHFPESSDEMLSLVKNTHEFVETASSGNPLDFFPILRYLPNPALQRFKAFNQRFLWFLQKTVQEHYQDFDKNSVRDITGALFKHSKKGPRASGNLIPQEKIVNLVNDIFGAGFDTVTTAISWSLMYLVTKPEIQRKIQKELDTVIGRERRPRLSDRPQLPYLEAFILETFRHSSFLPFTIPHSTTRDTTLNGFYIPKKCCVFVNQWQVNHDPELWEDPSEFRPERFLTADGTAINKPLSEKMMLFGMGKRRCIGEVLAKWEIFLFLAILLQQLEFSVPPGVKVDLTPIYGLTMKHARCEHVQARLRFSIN

Assay [4] can be described thus: NFAT Signaling Pathway (AID 444).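 Further: carbachol stimulus at about its EC50 of 1 µM final; on the % scale 0 is the no-effect control and ±100 the full control effect.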 To be noted: Jurkat NFAT-bla M1, carbachol, beta-lactamase ratio, 5 h; at 7.69 µM (top of the series) unless noted. The essentials: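 Jurkat cells with NFAT-driven β-lactamase reporter and co-expressed M1 receptor, stimulated with carbachol (final 1 uM, ~EC50), compound titration, 5 h at 37 °C. CCF4 loaded 1 h at RT; 460/530 nm ratio gave %activity and AC50.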

The target of assay [5] is Glucocorticoid receptor (Homo sapiens) (UniProt P04150). Put plainly: GR-GFP Redistribution (AID 450;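 active means compounds whose dose series gives a full or clear partial fitted curve of increased nuclear translocation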; further: potency means the concentration at half of the fitted maximal effect). To be noted: U2OS GR-GFP nuclear translocation, laser cytometry, 2 h.
Glucocorticoid receptor (Homo sapiens), sequence (P04150 whole entry, looked up, the tested form may be a part): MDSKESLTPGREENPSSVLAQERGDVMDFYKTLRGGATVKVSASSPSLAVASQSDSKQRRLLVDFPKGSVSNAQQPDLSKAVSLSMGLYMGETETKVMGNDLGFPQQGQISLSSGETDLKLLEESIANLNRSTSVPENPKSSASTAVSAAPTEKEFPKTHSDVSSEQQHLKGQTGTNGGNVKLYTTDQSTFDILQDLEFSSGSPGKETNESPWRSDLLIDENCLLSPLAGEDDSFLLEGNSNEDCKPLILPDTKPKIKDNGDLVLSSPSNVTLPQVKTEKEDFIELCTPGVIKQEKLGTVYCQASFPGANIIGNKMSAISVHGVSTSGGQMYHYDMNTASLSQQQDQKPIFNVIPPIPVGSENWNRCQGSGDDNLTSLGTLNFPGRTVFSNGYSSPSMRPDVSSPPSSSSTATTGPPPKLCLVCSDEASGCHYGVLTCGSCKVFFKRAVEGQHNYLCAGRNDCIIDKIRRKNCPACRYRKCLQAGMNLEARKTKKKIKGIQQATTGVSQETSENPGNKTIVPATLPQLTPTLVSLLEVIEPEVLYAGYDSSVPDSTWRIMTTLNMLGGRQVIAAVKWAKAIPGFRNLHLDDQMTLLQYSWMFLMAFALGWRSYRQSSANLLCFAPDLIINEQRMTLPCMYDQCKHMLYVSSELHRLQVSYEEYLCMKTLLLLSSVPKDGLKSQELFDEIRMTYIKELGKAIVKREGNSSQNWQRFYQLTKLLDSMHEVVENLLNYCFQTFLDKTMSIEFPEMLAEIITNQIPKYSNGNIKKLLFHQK
The target is the same in assay [6]. Put plainly: GR-EFC Redistribution (AID 451; calls by dose curve; further: potency means the concentration at half of the fitted maximal effect). To be noted: CHO-K1 GR-EFC translocation, beta-gal luminescence, 2 h. Put shortly: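 CHO-K1 cells expressing nuclear EA and GR-ED fragments of b-gal; compounds titrated up to 46 uM final, 2 h at 37 C. GR nuclear translocation read as complemented b-gal luminescence after 1 h RT detection.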
Assay [7] addresses Mitogen-activated protein kinase 10 (Mus musculus) (UniProt Q61831). Briefly: JNK3 AlphaScreen Assay (AID 530).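 Further: kinase came from lysate of stimulated human HepG2 cells; signal reports phosphorylation of biotinylated GST-cJun 1-79 at Ser73 with 10 µM ATP; on the % scale 0 is the no-effect control and ±100 the full control effect.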 To be noted: JNK3 lysate, c-Jun phosphorylation; series mostly up to 11.4 µM. The essentials: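 qHTS format: compounds tested as titrations against IL-1beta/TNF-alpha-activated HepG2 lysate JNK3 with biotin-GST-cJun substrate and 10 uM ATP at room temperature. Loss of anti-phospho-cJun AlphaScreen signal indicates inhibition.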

Assay [8] has as its target 3',5'-cyclic-AMP phosphodiesterase 4B (Homo sapiens) (UniProt Q07343). Put plainly: qHTS Assay for Inhibitors of PDE-IV (AID 607; active means well fitted activation curve with a large enough effect in the main read-out, with a control signal flat, not every such curve was filed as active; further: % of control where 0% means no effect). The note with it: HEK293 ACTOne CNG channel cells, membrane potential fluorescence; series mostly up to 22.9 µM. Put shortly: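 Cell-based read-out of cAMP via a modified cyclic nucleotide-gated channel and membrane potential dye (535/590 nm) in HEK293 cells expressing PDE4 endogenously. Compounds tested up to 22.9 uM final; 100 uM RO 20-1724 reference.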
In general terms: qHTS replaces the single test concentration by a dilution series.

Assay [9] addresses Cytochrome P450 2C9 (Homo sapiens) (UniProt P11712). Briefly: qHTS Assay for Inhibitors and Substrates of Cytochrome P450 2C9 (AID 883; active means well fitted curve in the direction sought with a large enough effect; an effect the other way counts as inactive or inconclusive; further: nearly all actives have a fitted effect of over 60% in size; further: potency means the concentration at half of the fitted maximal effect). To be noted: recombinant CYP2C9, luciferin-H luminescence, 60 min; series mostly up to 11.4 µM. Put shortly:
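Signal: luciferase luminescence reporting luciferin produced by CYP2C9. Conditions: 10nM enzyme, Luciferin-H 100uM at KM, 25mM KPO4, 37C, 60 min NADPH-driven reaction. Reference: 57uM sulphaphenazole as 100% inhibition.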

Assay [10] has as its target Cytochrome P450 3A4 (Homo sapiens) (UniProt P08684). Put plainly: qHTS Assay for Inhibitors and Substrates of Cytochrome P450 3A4 (AID 884; active means well fitted curve in the direction sought with a large enough effect; an effect the other way counts as inactive or inconclusive; further: on the % scale 0 is the no-effect control and ±100 the full control effect; nearly all actives have a fitted effect of over 50% in size). The note with it: recombinant CYP3A4, Luciferin-PPXE luminescence; series mostly up to 57.1 µM. Put shortly:
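20 nM human CYP3A4 with 25 uM Luciferin-PPXE (at KM) in 200 mM KPO4, preincubated 10 min with compound; NADPH regeneration started a 60 min RT reaction. Luciferin detected by luminescence, normalized to 57 uM ketoconazole as full inhibition.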

The target in assay [11] is Cytochrome P450 2D6 (Homo sapiens) (UniProt P10635). Put plainly: qHTS Assay for Inhibitors and Substrates of Cytochrome P450 2D6 (AID 891; active means well fitted curve in the direction sought with a large enough effect; an effect the other way counts as inactive or inconclusive;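 further: luciferin methyl ether substrate demethylated by CYP2D6 with NADPH regeneration; on the % scale 0 is the no-effect control and ±100 the full control effect; nearly all actives have a fitted effect of over 60% in size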). The note with it: recombinant CYP2D6, luciferin-ME EGE luminescence; series mostly up to 11.4 µM. Put shortly: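 Human CYP2D6 (5 nM) with 30 uM Luciferin-ME EGE (at Km) in 100 mM KPO4, compound preincubated 10 min, then NADPH regeneration system for 60 min at room temperature. Luciferin read by luminescence; normalized to 1.43 uM quinidine.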
Cytochrome P450 2D6 (Homo sapiens), sequence (P10635 whole entry, looked up): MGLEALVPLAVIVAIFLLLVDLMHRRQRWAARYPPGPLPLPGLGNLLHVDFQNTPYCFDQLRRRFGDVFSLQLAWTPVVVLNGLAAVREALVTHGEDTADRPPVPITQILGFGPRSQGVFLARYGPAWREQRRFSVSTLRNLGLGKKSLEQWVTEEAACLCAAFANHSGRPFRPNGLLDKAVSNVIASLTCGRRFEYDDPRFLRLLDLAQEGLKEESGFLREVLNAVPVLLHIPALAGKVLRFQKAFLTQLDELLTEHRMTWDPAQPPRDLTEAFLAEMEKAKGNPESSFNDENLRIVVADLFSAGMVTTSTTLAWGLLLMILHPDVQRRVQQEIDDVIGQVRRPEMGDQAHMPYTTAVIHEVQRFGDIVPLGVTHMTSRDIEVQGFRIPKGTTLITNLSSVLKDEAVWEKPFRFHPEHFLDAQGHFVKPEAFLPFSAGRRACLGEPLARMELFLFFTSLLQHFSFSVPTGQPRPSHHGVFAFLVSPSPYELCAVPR

The target in assay [12] is Cytochrome P450 2C19 (Homo sapiens) (UniProt P33261). Briefly: qHTS Assay for Inhibitors and Substrates of Cytochrome P450 2C19 (AID 899; active means well fitted curve in the direction sought with a large enough effect; an effect the other way counts as inactive or inconclusive; further: on the % scale 0 is the no-effect control and ±100 the full control effect; nearly all actives have a fitted effect of over 60% in size). To be noted: recombinant CYP2C19, luciferin-H EGE luminescence; series mostly up to 11.4 µM. The essentials:
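Signal comes from luciferase acting on luciferin released by CYP2C19-mediated hydroxylation of Luciferin-H EGE, 10uM (KM). Assay mix: 5nM enzyme, 50mM KPO4; 60 min at 37C with NADPH regeneration. Data normalized against 57uM ketoconazole.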

The nature of assay [13]: Stat Signaling Pathway (AID 446).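 Further: ME-180 cervical cancer cells given 40 pM IL-6 alongside compound; SIE-controlled beta-lactamase reporter measured as 460/530 nm FRET emission ratio; on the % scale 0 is the no-effect control and ±100 the full control effect.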 To be noted: ME-180 SIE beta-lactamase reporter, IL-6 stimulated, 5 h; at 7.69 µM (top of the series) unless noted. Put shortly:
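Reporter line: ME-180 cervical carcinoma, SIE-beta-lactamase. Treatment: compound with 40 pM IL-6, 5 hrs, 37 C, in low-serum OPTI-MEM with 10 mM HEPES pH 7.3. Detection: 460/530 nm fluorescence.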

For assay [14], the target named is Cytochrome P450 3A4 (Homo sapiens) (UniProt P08684). Put plainly: qHTS Assay for Activators of Cytochrome P450 3A4 (AID 885; active means well fitted curve in the direction sought with a large enough effect; an effect the other way counts as inactive or inconclusive; further: nearly all actives have a fitted effect of over 65% in size). To be noted: recombinant CYP3A4, Luciferin-PPXE luminescence, 60 min; series mostly up to 11.4 µM. Put shortly:
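Signal was normalized against complete inhibition by 57 uM ketoconazole. The reaction used 20nM CYP3A4 with 25uM Luciferin-PPXE, 10-min compound preincubation and a 60-min NADPH-supported step at RT.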

Lysosomal acid glucosylceramidase (Homo sapiens), sequence (P04062 whole entry, looked up): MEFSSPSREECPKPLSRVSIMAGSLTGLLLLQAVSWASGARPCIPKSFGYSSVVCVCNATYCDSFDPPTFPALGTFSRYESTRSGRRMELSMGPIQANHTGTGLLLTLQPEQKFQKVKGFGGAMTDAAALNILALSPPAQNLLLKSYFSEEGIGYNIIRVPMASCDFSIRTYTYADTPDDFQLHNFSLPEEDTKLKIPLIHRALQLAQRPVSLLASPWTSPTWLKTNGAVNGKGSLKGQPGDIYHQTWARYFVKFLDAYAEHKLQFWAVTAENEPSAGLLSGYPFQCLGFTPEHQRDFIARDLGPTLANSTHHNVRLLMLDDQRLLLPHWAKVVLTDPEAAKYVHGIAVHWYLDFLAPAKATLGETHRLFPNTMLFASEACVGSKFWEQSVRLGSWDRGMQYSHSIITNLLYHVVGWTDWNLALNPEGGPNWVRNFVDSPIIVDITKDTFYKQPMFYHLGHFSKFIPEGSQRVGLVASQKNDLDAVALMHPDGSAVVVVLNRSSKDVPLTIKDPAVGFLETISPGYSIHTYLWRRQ
3',5'-cyclic-AMP phosphodiesterase 4B (Homo sapiens), sequence (Q07343 whole entry, looked up): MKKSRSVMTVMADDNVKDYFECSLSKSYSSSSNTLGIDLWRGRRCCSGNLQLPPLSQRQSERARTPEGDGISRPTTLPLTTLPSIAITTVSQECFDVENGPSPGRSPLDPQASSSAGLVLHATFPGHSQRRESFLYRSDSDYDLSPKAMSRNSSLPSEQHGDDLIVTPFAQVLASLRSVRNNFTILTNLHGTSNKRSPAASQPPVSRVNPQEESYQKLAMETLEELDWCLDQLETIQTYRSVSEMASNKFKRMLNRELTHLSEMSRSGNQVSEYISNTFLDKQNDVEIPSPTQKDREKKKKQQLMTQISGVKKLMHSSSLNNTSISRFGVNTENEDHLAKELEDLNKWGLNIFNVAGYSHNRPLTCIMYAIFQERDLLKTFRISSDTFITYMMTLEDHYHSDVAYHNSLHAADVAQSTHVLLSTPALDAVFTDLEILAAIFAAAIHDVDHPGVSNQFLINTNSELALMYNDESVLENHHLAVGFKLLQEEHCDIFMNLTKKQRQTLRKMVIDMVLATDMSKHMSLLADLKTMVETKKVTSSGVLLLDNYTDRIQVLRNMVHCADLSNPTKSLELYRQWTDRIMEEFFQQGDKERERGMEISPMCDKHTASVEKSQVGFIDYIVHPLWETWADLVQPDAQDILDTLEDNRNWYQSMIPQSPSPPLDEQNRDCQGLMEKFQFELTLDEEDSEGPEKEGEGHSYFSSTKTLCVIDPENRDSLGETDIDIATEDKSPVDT
Cytochrome P450 2C9 (Homo sapiens), sequence (P11712 whole entry, looked up): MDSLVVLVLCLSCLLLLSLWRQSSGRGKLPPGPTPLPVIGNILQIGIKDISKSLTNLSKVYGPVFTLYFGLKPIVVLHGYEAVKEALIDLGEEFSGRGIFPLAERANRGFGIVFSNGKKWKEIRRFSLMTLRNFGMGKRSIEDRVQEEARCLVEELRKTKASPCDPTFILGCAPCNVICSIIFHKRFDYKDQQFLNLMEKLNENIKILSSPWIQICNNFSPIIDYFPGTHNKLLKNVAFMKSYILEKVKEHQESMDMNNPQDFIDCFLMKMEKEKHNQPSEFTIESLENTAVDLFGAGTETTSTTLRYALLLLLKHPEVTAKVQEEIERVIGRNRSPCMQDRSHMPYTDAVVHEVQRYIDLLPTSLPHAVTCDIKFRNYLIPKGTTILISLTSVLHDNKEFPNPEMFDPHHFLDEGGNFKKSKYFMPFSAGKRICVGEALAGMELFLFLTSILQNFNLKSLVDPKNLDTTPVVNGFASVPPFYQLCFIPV
Cytochrome P450 3A4 (Homo sapiens), sequence (P08684 whole entry, looked up): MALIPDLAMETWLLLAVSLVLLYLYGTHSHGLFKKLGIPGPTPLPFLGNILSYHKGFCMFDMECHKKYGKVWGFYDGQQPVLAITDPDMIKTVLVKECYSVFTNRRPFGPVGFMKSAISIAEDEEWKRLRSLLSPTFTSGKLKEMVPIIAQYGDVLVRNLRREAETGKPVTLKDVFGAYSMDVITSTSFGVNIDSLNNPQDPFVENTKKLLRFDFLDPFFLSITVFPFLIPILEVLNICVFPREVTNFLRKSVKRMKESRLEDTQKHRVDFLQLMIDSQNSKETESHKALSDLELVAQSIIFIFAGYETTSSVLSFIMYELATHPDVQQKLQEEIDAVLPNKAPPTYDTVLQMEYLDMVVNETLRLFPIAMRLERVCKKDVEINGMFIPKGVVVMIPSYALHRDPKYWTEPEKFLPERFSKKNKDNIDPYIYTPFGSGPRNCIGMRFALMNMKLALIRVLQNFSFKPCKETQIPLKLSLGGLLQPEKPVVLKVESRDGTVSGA
Cytochrome P450 2C19 (Homo sapiens), sequence (P33261 whole entry, looked up): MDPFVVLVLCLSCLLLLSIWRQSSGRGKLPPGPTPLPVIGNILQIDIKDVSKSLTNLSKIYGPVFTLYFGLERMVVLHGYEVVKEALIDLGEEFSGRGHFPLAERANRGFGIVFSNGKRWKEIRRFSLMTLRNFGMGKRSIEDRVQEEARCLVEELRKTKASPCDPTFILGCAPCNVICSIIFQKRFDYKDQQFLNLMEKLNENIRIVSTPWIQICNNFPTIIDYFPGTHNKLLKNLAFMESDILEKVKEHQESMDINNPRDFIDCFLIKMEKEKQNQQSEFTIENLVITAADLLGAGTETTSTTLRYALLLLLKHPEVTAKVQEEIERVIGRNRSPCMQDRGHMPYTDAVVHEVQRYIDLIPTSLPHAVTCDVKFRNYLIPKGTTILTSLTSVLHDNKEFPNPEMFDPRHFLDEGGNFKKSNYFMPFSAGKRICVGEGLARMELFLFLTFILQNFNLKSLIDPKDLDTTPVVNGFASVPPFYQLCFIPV

For the compound `N#CNC(N)=Nc1ccc(Cl)cc1`, the Potency in assay [1] is above 11.4 µM; in [3], 3.98 µM (active); in assay [5], above 46 µM; in assay [6] it was above 9.22 µM. Moreover, the activity change, negative = inhibition in assay [2] is 5.32%; in [4] it was 2.31%; in assay [10], -49.7% [at 11.4 µM]. The Potency result in assay [7], in [8], in [9], in assay [11] and in assay [12] was “inactive” in each case.

Regarding `CO[C@@H]1/C=C\O[C@]2(C)Oc3c(C)c(O)c4c(O)c(cc(O)c4c3C2=O)NC(=O)/C(C)=C\C=C/[C@H](C)[C@@H](O)[C@H](C)[C@H](O)[C@H](C)[C@H](OC(C)=O)[C@@H]1C`, the Potency in assay [1] is above 11.4 µM. Besides, the activity change, negative = inhibition in assay [2] was 1.83%; in assay [4], -26.6%. Besides, the Potency result in assay [3], in [7], in assay [8] and in assay [14] was “inactive” in each case. Moreover, the activity, negative = inhibition in assay [13] was -1.99%.

As to `O=C(O)c1ccccc1-c1ccccc1C(=O)Nc1ccc2c(c1)Cc1cc(F)ccc1-2`, the Potency in assay [1] is above 11.4 µM; in [3] it was 3.98 µM (active); in [5], above 46 µM; in assay [6], above 9.22 µM; in assay [9], 2.51 µM (active). Further, the activity change, negative = inhibition in assay [2] was -17.3%; in assay [4], -16.2%. For the same compound, the Potency result in [7] and in assay [8] was “inactive” in each case.

Regarding `Oc1c(CN2CCOCC2)ccc(CN2CCOCC2)c1O`, the Potency is above 11.4 µM in assay [1], above 46 µM in assay [5] and above 9.22 µM in assay [6]. The figures for the activity change, negative = inhibition in assay [2], in assay [3] and in assay [4] were -1.19%, -11.9% [at 2.29 µM] and 13%, respectively. Further, the Potency entry in assay [7] and in assay [8] was “inactive” throughout.

In the case of `Nc1[nH]c(=O)nc2c1ncn2[C@H]1O[C@@H](CO)[C@@H](O)[C@@H]1O`, the values for the Potency in assay [1], in [5] and in assay [6] were above 11.4 µM, above 46 µM and above 9.22 µM, respectively. In addition, the activity change, negative = inhibition in assay [2] is -9.66%; in assay [4] it was 15.7%. Also, the Potency result in assay [3], in assay [7] and in assay [8] was “inactive” throughout.

For `Oc1ccc(Cn2c(-c3ccc(O)cc3)nc3ccccc32)cc1`, the Potency in [1] is above 11.4 µM; in assay [5], above 46 µM; in assay [6], above 9.22 µM. The activity change, negative = inhibition in assay [2] is 0.507%; in assay [4], 20.6%. Moreover, the Potency entry in assay [3], in [7] and in [8] was “inactive” each time.

With `CCOC(=O)CCCN`, the Potency in assay [1] was above 11.4 µM; in assay [3], 6.31 µM (active); in assay [5], above 46 µM; in [6], above 9.22 µM. Besides, the activity change, negative = inhibition in assay [2] is -4.22%; in assay [4], 2.34%. Moreover, the Potency entry in [7] and in assay [8] was “inactive” throughout.

As to `COCCn1c(=O)c(-c2ccc(OC)cc2)nc2cnc(OC)nc21`, the Potency in assay [1] is above 11.4 µM; in assay [3], 3.16 µM (active); in assay [5], above 9.22 µM; in assay [6], above 46 µM. Further, the activity change, negative = inhibition is 2.45% in assay [2] and 8.31% in [4]. For the same compound, the Potency entry in assay [7] and in assay [8] was “inactive” throughout.

In the case of `Cc1cc(C)c2c(SCc3ccc(Cl)cc3Cl)nc(N)nc2n1`, the Potency in [1] was above 11.4 µM; in assay [3], 3.16 µM (active); in [5] it was above 46 µM; in assay [6], above 9.22 µM. Besides, the activity change, negative = inhibition in assay [2] is 0.307%; in assay [4] it was -14.4%. In addition, the Potency result in assay [7] and in assay [8] was “inactive” each time.
